Shown are actives, neighbours in structure and some others; about 1.4% of the full set was active somewhere.
TbPYK inhibitor = blocks Trypanosoma brucei pyruvate kinase; Q57TT1; TbPYK enzyme, Kinase-Glo Plus ATP luminescence, 45 min; Potency, µM (series often up to 76.8 µM), actives largely listed as inhibitors; actives 0.12% (n = 410,000); AID 624173; note: nearly all actives have a fitted effect of over 50% in size
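T. brucei PYK with substrate was exposed to pin-transferred compounds across a concentration series, then started with 130 uM ADP (final). After 45 min at room temperature, Kinase-Glo Plus luminescence was read, normalized and curve-fitted.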
LmPK inh = inhibitors of Leishmania mexicana pyruvate kinase; actives 0.37% (n = 290,000); purified LmPK, Kinase-Glo ATP luminescence, 1 h; Potency, µM (doses to about 57.5 µM), usual class: inhibitors; AID 1721
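Purified LmPK (0.1 nM) with 0.5 mM PEP and 0.1 mM ADP in imidazole buffer pH 7.2 with MgCl2/KCl, 1 h at room temperature. ATP formed was read by luciferase luminescence and normalized to no-enzyme and uninhibited controls.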
AmpC inh detg = inhibitors of E. coli AmpC beta-lactamase with detergent | Potency, µM (titrated, usually from 114 µM), hits mostly inhibitors | AmpC hydrolysis of nitrocefin, absorbance 480 nm, 0.01% Triton | P00811 | actives 0.041% (n = 370,000) | AID 485294; note: nearly all actives have a fitted effect of over 25% in size
Target sequence (P00811 whole entry, looked up): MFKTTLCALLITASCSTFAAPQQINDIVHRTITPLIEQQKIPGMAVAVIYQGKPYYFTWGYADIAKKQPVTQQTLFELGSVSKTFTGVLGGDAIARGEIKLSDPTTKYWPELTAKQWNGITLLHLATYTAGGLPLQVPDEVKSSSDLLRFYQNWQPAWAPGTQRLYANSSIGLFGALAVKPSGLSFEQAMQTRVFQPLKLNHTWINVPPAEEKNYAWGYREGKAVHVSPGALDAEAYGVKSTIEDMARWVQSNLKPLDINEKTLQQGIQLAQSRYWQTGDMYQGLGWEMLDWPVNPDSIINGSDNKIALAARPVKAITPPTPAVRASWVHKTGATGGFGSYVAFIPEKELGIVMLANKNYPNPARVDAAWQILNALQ
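20 mM phosphate pH 7.0 + 0.01% (detergent screen) or 0.0001% Triton X-100; 5.3 nM AmpC reagent; cpd preinc 15 min RT; nitrocefin (800 uM stock) to start; A480 q20 s × 4 min; Activity was normalised to no-enzyme and no-compound control wells.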
RE007 growth inh = less growth of the S. pombe RE007 Vpr strain; S. pombe RE007 Vpr strain, BacTiter-Glo ATP luminescence, 24 h; Potency, µM (series often up to 92.2 µM), usual class: inhibitors; actives 0.21% (n = 360,000); AID 651644; active = well fitted falling curve with a large enough effect; inconclusive = small, poorly fitted or top-dose-only effect; inactive = no such curve, though single readings can be large or run the other way; note: nearly all actives have a fitted effect of over 50% in size
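Fission yeast strain RE007, carrying one chromosomally integrated HIV-1 vpr copy, was seeded at OD 0.01 in PMG+AL medium with 23 nL pinned compound. After 24 h at 30 °C and 99% humidity, viability was read by BacTiter-Glo luminescence.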
FBPA Giardia inh = blocks Giardia fructose-bisphosphate aldolase activity; purified Giardia FBPA; A8B2U2; Potency, µM (titrated, usually from 59.6 µM), usual class: inhibitors; actives 0.71% (n = 290,000); note: nearly all actives have a fitted effect of over 55% in size
Target sequence (A8B2U2 whole entry, looked up): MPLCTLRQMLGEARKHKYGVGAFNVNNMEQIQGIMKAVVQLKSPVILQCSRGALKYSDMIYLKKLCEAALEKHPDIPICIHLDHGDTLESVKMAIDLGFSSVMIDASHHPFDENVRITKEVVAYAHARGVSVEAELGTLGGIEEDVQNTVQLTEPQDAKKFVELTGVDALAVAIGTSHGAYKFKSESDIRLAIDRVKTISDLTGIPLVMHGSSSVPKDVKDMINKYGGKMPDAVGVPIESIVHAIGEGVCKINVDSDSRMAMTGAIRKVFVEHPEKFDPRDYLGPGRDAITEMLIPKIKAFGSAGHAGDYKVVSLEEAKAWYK
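40 nM FBPA preincubated 10 min at RT with compound (up to 57.5 uM final), then substrate plus GAPDH/TPI/NAD/arsenate coupling and diaphorase/resazurin added. Fluorescence read after 20 min at RT, 525/598 nm.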
AmpC inh no detg = AmpC beta-lactamase inhibition without detergent; Potency, µM (series often up to 57.1 µM), usual class: inhibitors; AmpC nitrocefin hydrolysis, absorbance 480 nm, 0.0001% Triton; P00811; AID 485341; actives 0.52% (n = 330,000); note: nearly all actives have a fitted effect of over 20% in size
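AmpC (5.3 nM in the dispensed reagent) in 20 mM phosphate pH 7.0 with 0.01% (detergent screen) or 0.0001% Triton X-100 was preincubated with compounds for 15 min at room temperature. Nitrocefin was then added from an 800 uM solution, and hydrolysis was followed at 480 nm.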
Hits are given with their value; . = inactive; ? = inconclusive; / = not tested or not shown; ! = a repeat was not active; [ ] = another dose, or the depositor's remark. Unless noted, calls come from the whole dose curve; as a rule, active = well fitted curve in the direction sought with a large enough effect; inconclusive = small, poorly fitted or top-dose-only effect, or another doubt; inactive = no such curve, though single readings can be large; an effect the other way counts as inactive or inconclusive.

SMILES	TbPYK inhibitor	LmPK inh	AmpC inh detg	RE007 growth inh	FBPA Giardia inh	AmpC inh no detg
Cc1c(C(=O)N2CCOCC2)oc2c1-c1nn(CC(=O)NCc3cccc(Cl)c3)cc1CC2	.	/	.	/	/	/
O=C(O)CSC1CC(=O)N(c2ccc(Cl)c(Cl)c2)C1=O (stereo not drawn)	.	.	?	11.2µM	.	.
O=C(COC(=O)c1ccco1)Nc1nc2c(F)c(F)c(F)cc2s1	.	.	.	.	.	.
COc1ccccc1/C=C/C=N/NC(=O)c1ccc2nc[nH]c2c1	/	.	.	/	.	20µM
C/C(=C\C(=O)c1ccc(C)o1)Nc1ccc2c(c1)OCO2	.	.	.	.	?	.
COc1ccc(NC(=O)Cn2nc(Cc3cccnc3)c3ccccc3c2=O)cc1OC	.	.	?	.	.	2.8µM
CCCCn1c(NC(=O)c2ccco2)c(C(=O)OCC)c2nc3ccccc3nc21	.	.	.	.	5µM	.
Cc1cc(C)c(S(=O)(=O)Nc2cc(SCC(=O)O)c(O)c3ccccc23)cc1C	10µM	20µM	.	.	3.97µM	.
CCc1cccc2c(C(=O)COC(=O)c3ccc(O)cc3)c[nH]c12	.	.	.	.	.	28.2µM
Cn1c(COc2ccc(Br)cc2)nnc1SC1CCc2ccccc2C1=O (stereo not drawn)	.	.	.	.	18µM	.
CN(C)c1nc(N)nc(Nc2ccccc2C#N)n1	.	.	.	.	.	0.2µM
NC(=O)C1CCN(C2CC(=O)N(c3cccc(F)c3)C2=O)CC1 (stereo not drawn)	.	.	?	14µM	.	.
Cc1csc2ncc(C(=O)N3CCc4ccccc43)c(=O)n12	.	/	/	.	/	/
c1ccc(-c2noc(-c3cccnc3)n2)nc1	.	14µM	?	.	.	.
Cc1cccc(C)c1NC(=O)CCCn1c(=O)c2cccn2c2ccccc21	.	/	.	/	/	/
COC(=O)CCC(=O)OC1(C)C(=O)C2=CN(C(CO)CO)C(c3ccc(OC)cc3)=CC2=C(Br)C1=O (stereo not drawn)	/	.[11.5 µM]	.	/	0.63µM	.
CCOC(=O)C(C)Oc1cccc2c(=O)n(CC(=O)Nc3ccc(OCC)cc3)ccc12 (stereo not drawn)	.	.	?	.	.	.
O=C(N/N=C/c1ccccc1C(=O)O)c1cccc(S(=O)(=O)Nc2cc(Cl)ccc2Cl)c1	.	.	.	.	.	13µM
CN(C)c1ccc(N/C=C/C(=O)c2ccc(F)cc2)cc1	?	14µM	.	.	.	.
c1ccc(-c2ccccc2OCCOCCN2CCOCC2)cc1	.	.	.	.	14µM	.
CCc1ccc(NC(=O)N(Cc2ccc(C)cc2)Cc2cccn2-c2nnc(N3CCCC3=O)s2)cc1	.	/	.	/	/	/
O=C(CCCCCCCCC#CI)Oc1ccccc1	.	/	/	/	/	/
CC1=C(C(=O)N2CCCCC2)C(c2cccc(Cl)c2)n2c(nc3ccccc32)N1 (stereo not drawn)	.	/	.	/	/	/
O=C1Nc2ccccc2Oc2cc(Oc3ccccc3)ccc21	.	/	.	/	/	10µM
Fc1ccc(NC(=S)Nc2cccc3cnccc23)cc1	.	.	.	.	2.8µM	.[11.4 µM]
SMILES	TbPYK inhibitor	LmPK inh	AmpC inh detg	RE007 growth inh	FBPA Giardia inh	AmpC inh no detg
COCc1nnc(SCC(=O)NC(C)c2ccccc2)n1-c1ccccc1 (stereo not drawn)	.	.	.	.	.	0.4µM
Clc1ccc2nc(N3CCCCC3)[nH]c2c1	.	.	.	.	.	.
O=C(/C=C/c1cccc([N+](=O)[O-])c1)c1ccccc1	/	/	/	/	.	/
CC(=O)C1=C(C)OC(N)=C(C#N)C1c1cccc2ccccc12 (stereo not drawn)	.	.	.	.	20µM	.
Cc1cccc(OCCSc2nc3ccc(NC(=O)c4cccs4)cc3s2)c1	.	/	.	/	/	/
CCOC(=O)Cn1c(=O)c2c(nc(N3CCOCC3)n2Cc2ccccc2)n(C)c1=O	.	/	.	/	/	/
CCN(Cc1ccccc1)S(=O)(=O)c1ccc2c(c1)CC(C)N2C(=O)C1CCC1 (stereo not drawn)	.	/	.	/	/	/
Nn1c(Cc2cccc3ccccc23)n[nH]c1=S	?	.	.	.	?	.
Cc1cc(C)c(S(=O)(=O)Nc2ccc(O)cc2)cc1C	.	.	.	.	.	.
COc1ccc(Cl)cc1NC(=O)Cc1coc2c(C)c(C)ccc12	.	/	.	/	/	/
CCOc1ccc(-c2n[nH]c(C(=O)NN)c2C)cc1	.	.	.	.	.	28µM
CCOc1ccc(C2C(C(=O)/C=C/c3ccco3)=C(O)C(=O)N2CCN2CCOCC2)cc1OC (stereo not drawn)	.	.[11.5 µM]	.	.	7.9µM	.
S=c1[nH]nc(COc2ccc(Cl)cc2)n1Cc1ccccc1	?	.	.	.	.	.
COc1cc(NC(=O)c2ccccc2-n2cnnn2)cc(OC)c1	.	/	?	.	/	.
O=S(=O)(c1cccc(-c2n[nH]c(=S)n2C2CCCC2)c1)N1CCOCC1	6.31µM	.[11.5 µM]	.	.	.	.
CN(C)S(=O)(=O)c1cc(NC(=O)CNCc2ccccc2)ccc1Cl	.	.	.	.	?	.
O=C(Nc1c2c(nc3ccccc13)CCCC2)c1ccccc1Cl	.	.	.	.	.	.
Cc1cccc(N2CCN(C(=O)C3CCN(S(=O)(=O)c4c(C)noc4/C=C/c4ccccc4F)CC3)CC2C)c1 (stereo not drawn)	.	/	.	/	/	/
COc1ccc(N2C(=O)CC(Sc3n[nH]c(-c4cccc(C)c4)n3)C2=O)cc1 (stereo not drawn)	.	.	.	20µM	.	.
Oc1ccc(/C=N/Nc2nc(-c3ccc(Cl)cc3)cc(C(F)(F)F)n2)cc1	.	.	.	.	.	16µM
COc1cc(C(=O)NC2CC(=O)N(c3cccc(F)c3)C2)cc(OC)c1OC (stereo not drawn)	.	/	.	/	/	/
Clc1ccc(CSc2nnc(/C=C/c3ccccc3)o2)cc1	.	.	.	.	.	0.16µM
N/C(COc1cccc(Cl)c1)=N\NS(=O)(=O)c1ccccc1	.	.	.	.	.	0.32µM
COc1ccc(CN2C(=O)C(NC(=O)c3ccccc3C)(C(F)(F)F)N=C2c2ccccc2)cc1 (stereo not drawn)	.	/	.	/	/	/
Cc1ccc2c(c1)C(N1CCCC1=O)CC(c1ccco1)N2 (stereo not drawn)	?	11µM	?	?	?	.
SMILES	TbPYK inhibitor	LmPK inh	AmpC inh detg	RE007 growth inh	FBPA Giardia inh	AmpC inh no detg
O=C(CC1C(=O)N(c2ccccc2)C(=O)N1Cc1ccc(F)cc1)Nc1cccc(F)c1 (stereo not drawn)	.	/	.	/	/	/
O=C1OC2(c3ccc(O)cc3Oc3cc(O)ccc32)c2ccccc21	.	/	/	/	.	/
COc1cccc(-c2nc(-c3ccccc3)no2)c1	.	.	?	.	.	.
CCOC(=O)Nc1ccc(NCc2ccc(F)cc2)nc1N	32µM!	/	?	.	.	.
COc1ccc(C(=O)NC(NC(=S)Nc2ccc(S(N)(=O)=O)cc2)C(Cl)(Cl)Cl)cc1 (stereo not drawn)	.	.	.	.	.	8.91µM
Cc1cccc(CC(=O)OCn2nnc3ccccc3c2=O)c1	.	.	.	.	.	10µM

Screening data deposited in PubChem by National Center for Advancing Translational Sciences (NCATS).
